Data from PubChem BioAssay (NCI).
The panel holds about 83,000 compounds, 20% with a hit somewhere; the sample as a whole holds those more often.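 Single-concentration screen, 48 h exposure, 96-well plates. Endpoint: percent growth. Below 10 = active.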 Active and inactive are the calls of the source.

Key:
Assay in all cases: NCI-60 one-dose screen, 48 h (100 = growth as untreated, 0 = no growth, -100 = all killed)
Settings in all cases: 10 µM unless noted
SR leukemia = system: SR leukemia
RPMI-8226 leukemia = system: RPMI-8226 leukemia
OVCAR-8 ovarian = system: OVCAR-8 ovarian
OVCAR-5 ovarian = system: OVCAR-5 ovarian
OVCAR-4 ovarian = system: OVCAR-4 ovarian
SK-OV-3 ovarian = system: SK-OV-3 ovarian
IGROV1 ovarian = system: IGROV1 ovarian
OVCAR-3 ovarian = system: OVCAR-3 ovarian
HS 578T breast = system: HS 578T breast
NCI/ADR-RES ovarian = system: NCI/ADR-RES ovarian

Measured: growth

COc1cc(C(C)=C(c2ccc(OCCN(C)C)cc2)c2ccc(OCCN(C)C)cc2)ccc1F
inactive: SR leukemia 99.2% | RPMI-8226 leukemia 107% | OVCAR-8 ovarian 104% | OVCAR-5 ovarian 103% | OVCAR-4 ovarian 108% | SK-OV-3 ovarian 102% | IGROV1 ovarian 105% | OVCAR-3 ovarian 109% | HS 578T breast 101% | NCI/ADR-RES ovarian 105%

CC(Nc1ncnc2ccc(-c3cnc(N)nc3)cc12)c1ccccc1 (stereo not given)
inactive: SR leukemia 15.1% | RPMI-8226 leukemia 28.2% | OVCAR-8 ovarian 48% | OVCAR-5 ovarian 28.7% | OVCAR-4 ovarian 39.7% | SK-OV-3 ovarian 27.3% | OVCAR-3 ovarian 43.8% | NCI/ADR-RES ovarian 53%
active: IGROV1 ovarian -13.4% | HS 578T breast 5.98%

COc1cc(-c2nc(-c3ccccc3)[nH]c2-c2ccnc(NCCCNS(=O)(=O)c3cccc(F)c3)n2)ccc1F
inactive: SR leukemia 77.1% | RPMI-8226 leukemia 62.4% | OVCAR-8 ovarian 86% | OVCAR-5 ovarian 118% | OVCAR-4 ovarian 104% | SK-OV-3 ovarian 136% | OVCAR-3 ovarian 109% | HS 578T breast 103% | NCI/ADR-RES ovarian 92.1%
active: IGROV1 ovarian -69.7%

C(=N\Nc1nc(N/N=C/c2ccc3c(c2)OCO3)nc(N2CCCCC2)n1)/c1ccc2c(c1)OCO2
inactive: RPMI-8226 leukemia 56.2% | OVCAR-8 ovarian 90.1% | OVCAR-5 ovarian 118% | OVCAR-4 ovarian 110% | SK-OV-3 ovarian 140% | IGROV1 ovarian 76.9% | OVCAR-3 ovarian 105% | HS 578T breast 104% | NCI/ADR-RES ovarian 85.5%
active: SR leukemia 0.113%

Cn1ncc2ncc(-c3ccc4ncc(C#N)c(N5CCc6cc(F)c(Cl)cc65)c4c3)cc21
active: IGROV1 ovarian -9.7% | HS 578T breast -1.2%
inactive: SR leukemia 22.3% | RPMI-8226 leukemia 35.8% | OVCAR-8 ovarian 38.8% | OVCAR-5 ovarian 47% | OVCAR-4 ovarian 26.1% | SK-OV-3 ovarian 15% | OVCAR-3 ovarian 29.8% | NCI/ADR-RES ovarian 39.3%

CCN(CC)S(=O)(=O)c1ccc(-c2nc(C(Cl)Cl)nc3cc(C)nn23)cc1
active: SR leukemia 9.52% | RPMI-8226 leukemia -7.21%
inactive: OVCAR-8 ovarian 12.3% | OVCAR-5 ovarian 41.5% | OVCAR-4 ovarian 34.4% | SK-OV-3 ovarian 18.4% | IGROV1 ovarian 12% | OVCAR-3 ovarian 21.1% | HS 578T breast 35.6% | NCI/ADR-RES ovarian 14%

CC(C)NC(=O)c1cc(-c2ccc(NC(=O)Nc3ccc(F)cc3)cc2)nc2cccnc12
inactive: SR leukemia 94.3% | RPMI-8226 leukemia 109% | OVCAR-8 ovarian 105% | OVCAR-5 ovarian 109% | OVCAR-4 ovarian 104% | SK-OV-3 ovarian 112% | IGROV1 ovarian 110% | OVCAR-3 ovarian 115% | HS 578T breast 109% | NCI/ADR-RES ovarian 104%

C[C@H]1OCC2(CCN(c3cnc(C(=O)Nc4cc(F)cc5cccnc45)cn3)CC2)[C@H]1N
active: SR leukemia -0.453%
inactive: RPMI-8226 leukemia 42.1% | OVCAR-8 ovarian 77.6% | OVCAR-5 ovarian 74.3% | OVCAR-4 ovarian 10.5% | SK-OV-3 ovarian 98.8% | IGROV1 ovarian 20.1% | OVCAR-3 ovarian 19.5% | HS 578T breast 60.8% | NCI/ADR-RES ovarian 72.2%

CC(Nc1c(C#N)cnc2ccc(-c3cncc(O)c3)cc12)c1ccccc1 (stereo not given)
inactive: RPMI-8226 leukemia 11.3% | OVCAR-8 ovarian 13% | OVCAR-5 ovarian 25.6% | NCI/ADR-RES ovarian 12.4%
active: SR leukemia 6.19% | OVCAR-4 ovarian -17.5% | SK-OV-3 ovarian -3.84% | IGROV1 ovarian -20.3% | OVCAR-3 ovarian 7.92% | HS 578T breast -18.3%

COc1ccc(C2CC(c3cccc(OCCCCOc4cccc(C5=NN(C(C)=O)C(c6ccc(OC)cc6)C5)c4)c3)=NN2C(C)=O)cc1 (stereo not given)
inactive: SR leukemia 39.3% | RPMI-8226 leukemia 33.8% | OVCAR-8 ovarian 68.2% | OVCAR-5 ovarian 96.2% | OVCAR-4 ovarian 20% | SK-OV-3 ovarian 83.5% | IGROV1 ovarian 83.8% | OVCAR-3 ovarian 68.2% | HS 578T breast 89.3% | NCI/ADR-RES ovarian 75.7%

Cn1c(SCC(=O)c2ccc(F)cc2)nc2ccccc2c1=O
inactive: SR leukemia 93% | RPMI-8226 leukemia 76.5% | OVCAR-8 ovarian 94.5% | OVCAR-5 ovarian 105% | OVCAR-4 ovarian 79.1% | SK-OV-3 ovarian 95.7% | IGROV1 ovarian 88.7% | OVCAR-3 ovarian 104% | HS 578T breast 101% | NCI/ADR-RES ovarian 93.6%

Cc1nc(/N=C(N)/N=C(\N)c2cccc(Br)c2)sc1C
inactive: SR leukemia 35.6% | RPMI-8226 leukemia 55.1% | OVCAR-8 ovarian 58.2% | OVCAR-5 ovarian 71.1% | OVCAR-4 ovarian 87.3% | SK-OV-3 ovarian 67.8% | IGROV1 ovarian 52.3% | OVCAR-3 ovarian 47.2% | HS 578T breast 73.1% | NCI/ADR-RES ovarian 36.1%

CCCc1cc2cc(-n3nc(CC)c4c3CC(C)(C)CC4=O)cc(NC3CCC(O)CC3)c2c(=O)[nH]1 (stereo not given)
inactive: RPMI-8226 leukemia 12.4% | OVCAR-8 ovarian 21.9% | OVCAR-5 ovarian 35.2% | OVCAR-4 ovarian 64.9% | SK-OV-3 ovarian 27.2% | IGROV1 ovarian 25.4% | OVCAR-3 ovarian 46.7% | HS 578T breast 16.1% | NCI/ADR-RES ovarian 39.9%
active: SR leukemia 0.947%

CC(=O)Nc1nc(C)c(-c2csc(Nc3ccccc3)n2)s1
inactive: RPMI-8226 leukemia 27.4% | OVCAR-8 ovarian 52.3% | OVCAR-5 ovarian 41.9% | OVCAR-4 ovarian 54.7% | SK-OV-3 ovarian 15.3% | OVCAR-3 ovarian 37.1% | NCI/ADR-RES ovarian 35.9%
active: SR leukemia 8.83% | IGROV1 ovarian -9.74% | HS 578T breast -4.87%

CN(C)S(=O)(=O)c1ccc(-c2nc(C(Cl)Cl)nc3cc(-c4ccccc4)nn23)cc1
inactive: SR leukemia 36.2% | RPMI-8226 leukemia 86.8% | OVCAR-8 ovarian 60.7% | OVCAR-5 ovarian 90% | OVCAR-4 ovarian 90.5% | SK-OV-3 ovarian 92.2% | IGROV1 ovarian 66% | OVCAR-3 ovarian 93.5% | HS 578T breast 109% | NCI/ADR-RES ovarian 69.5%

CCOC(=O)c1c(NCC(=O)Nc2cccc([N+](=O)[O-])c2)sc(C(C)=O)c1C
active: SR leukemia 0.317% | RPMI-8226 leukemia -14.1% | OVCAR-8 ovarian -8.65% | OVCAR-5 ovarian 1.07% | OVCAR-4 ovarian 4.88% | SK-OV-3 ovarian -13.4% | OVCAR-3 ovarian -37.2% | HS 578T breast -23.9% | NCI/ADR-RES ovarian -28.3%
inactive: IGROV1 ovarian 22%

CC1(C)CC[C@]2(C(=O)NCCCCCCN(CCCN)CCCN)CC[C@]3(C)C(=CC[C@@H]4[C@@]5(C)CC[C@H](O)C(C)(C)[C@@H]5CC[C@]43C)[C@@H]2C1
inactive: SR leukemia 87.2% | RPMI-8226 leukemia 100% | OVCAR-8 ovarian 99% | OVCAR-5 ovarian 96.8% | OVCAR-4 ovarian 109% | SK-OV-3 ovarian 114% | IGROV1 ovarian 101% | OVCAR-3 ovarian 106% | HS 578T breast 110% | NCI/ADR-RES ovarian 98.8%

COc1ccc(C(C)=C(c2ccc(OCCN(C)C)cc2)c2ccc(OCCN(C)C)cc2)cc1
active: SR leukemia -46.5% | RPMI-8226 leukemia -48.5% | OVCAR-8 ovarian -2.55% | OVCAR-5 ovarian -5.23% | OVCAR-4 ovarian -35.4% | SK-OV-3 ovarian -5.19% | IGROV1 ovarian -24.6% | OVCAR-3 ovarian -46.2% | HS 578T breast -46.7% | NCI/ADR-RES ovarian 0.85%

COc1ccc(/C=N/NC(=O)CSc2nc(-c3cnccn3)cc(-c3cccs3)c2C#N)cc1
inactive: SR leukemia 65.3% | RPMI-8226 leukemia 48.3% | OVCAR-8 ovarian 61.4% | OVCAR-5 ovarian 103% | OVCAR-4 ovarian 92.6% | SK-OV-3 ovarian 75.6% | IGROV1 ovarian 90.7% | OVCAR-3 ovarian 90.6% | HS 578T breast 64.6% | NCI/ADR-RES ovarian 65.8%

C#CCN(C)CCCOc1ccc(NCc2ccc(/C=C/C(=O)NO)cc2)cc1Cl
inactive: OVCAR-8 ovarian 11.9% | OVCAR-4 ovarian 22.4% | OVCAR-3 ovarian 11% | HS 578T breast 10.7%
active: SR leukemia 9.72% | RPMI-8226 leukemia 8.55% | OVCAR-5 ovarian 6.62% | SK-OV-3 ovarian -11.3% | IGROV1 ovarian -35.7% | NCI/ADR-RES ovarian -8.39%

Cc1ccc(C(=O)Nc2ccc(CNCCN3CCNCC3)c(C(F)(F)F)c2)cc1C#Cc1cnc2cccnn12
active: SR leukemia -39.4% | RPMI-8226 leukemia -23.3% | OVCAR-8 ovarian 2.74% | OVCAR-4 ovarian -23% | OVCAR-3 ovarian -20.5%
inactive: OVCAR-5 ovarian 51.8% | SK-OV-3 ovarian 114% | IGROV1 ovarian 11.8% | HS 578T breast 36.6% | NCI/ADR-RES ovarian 71.6%

CC1(C)C=Cc2cc(/C(N)=N/C(N)=N/c3nc4ccccc4s3)ccc2O1
inactive: RPMI-8226 leukemia 80.2% | OVCAR-8 ovarian 76.5% | OVCAR-5 ovarian 95.9% | OVCAR-4 ovarian 82.7% | SK-OV-3 ovarian 124% | IGROV1 ovarian 52.5% | OVCAR-3 ovarian 103% | HS 578T breast 101% | NCI/ADR-RES ovarian 81.7%
active: SR leukemia 6.81%

CN(C)c1ccc(/C=N/Nc2nc(N/N=C/c3ccc(N(C)C)cc3)nc(N3CCCCC3)n2)cc1
active: SR leukemia -14.1%
inactive: RPMI-8226 leukemia 32.6% | OVCAR-8 ovarian 56.6% | OVCAR-5 ovarian 96.1% | OVCAR-4 ovarian 106% | SK-OV-3 ovarian 132% | IGROV1 ovarian 93.8% | OVCAR-3 ovarian 65.6% | HS 578T breast 106% | NCI/ADR-RES ovarian 58.3%

O=C(CSc1nc2ccccc2c(=O)n1-c1ccccc1)N/N=C/c1ccc(Oc2ccc(Br)cc2)cc1
inactive: SR leukemia 73.4% | RPMI-8226 leukemia 68.3% | OVCAR-8 ovarian 63.3% | OVCAR-5 ovarian 94% | OVCAR-4 ovarian 81.7% | SK-OV-3 ovarian 84.5% | IGROV1 ovarian 65.6% | OVCAR-3 ovarian 117% | HS 578T breast 60.8% | NCI/ADR-RES ovarian 55.2%
